{"source": "PubChem BioAssay (EPA / NIEHS)", "note": "Activity calls are given as the source filed them. How the source made its calls: active means hit-call score of the fitted dose curve at least 0.9, where 1 is the maximum; inactive means score below 0.9."}
{"experiment": "ATG_FoxO_CIS: Attagene CIS-FACTORIAL HepG2 Assay for human Forkhead box O (FoxO) (AID 2282943)", "conditions": "HepG2 Attagene cis-reporter, FoxO element, mRNA; actives raise or lower the signal", "method_in_brief": "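HepG2 cells transiently transfected with cis-element-driven reporter units report endogenous FoxO activity. After 24 h chemical exposure, reporter mRNA quantified by RT-PCR, fluorescent labeling, HpaI digestion and capillary electrophoresis; bidirectional fit versus DMSO.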"}
{"compound": "CC(C)(c1ccccc1)c1ccc(Nc2ccc(C(C)(C)c3ccccc3)cc2)cc1", "outcome": "inactive"}
{"compound": "CCCC(C)C(=O)OCC", "note": "(stereo not drawn)", "outcome": "inactive"}
{"compound": "NC(=O)Nc1ccccc1", "outcome": "inactive"}
{"compound": "CC1=CCC(C(C)C)C=C1", "note": "(stereo not drawn)", "outcome": "inactive"}
{"compound": "CCN(CC)c1cccc(C)c1", "outcome": "inactive"}
{"compound": "CC(=O)OC/C=C(/C)CCC=C(C)C", "outcome": "inactive"}
{"compound": "O=C(O)c1cc(O)c2ccccc2c1O", "AC50": "52 µM (active)"}
{"experiment": "ATG_GATA_CIS: Attagene CIS-FACTORIAL HepG2 Assay for human GATA Binding Protein (AID 2282944)", "conditions": "HepG2 GATA cis-element reporter, Attagene multiplex mRNA; actives raise or lower the signal", "method_in_brief": "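Read-out: fluorescent reporter mRNA fragments resolved by capillary electrophoresis after RT-PCR. Human liver HepG2 cells carried transiently transfected cis-regulated reporter constructs; chemicals incubated 24 h; gain or loss of signal fitted relative to DMSO.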"}
{"compound": "O=S(=O)(O)c1ccc(N=Nc2c(O)ccc3ccccc23)cc1", "outcome": "inactive"}
{"compound": "CC1(C)[C@@H]2CC[C@@]1(C)C(=O)C2", "outcome": "inactive"}
{"compound": "Cc1ccc(C)c(OCCCC(C)(C)C(=O)O)c1", "outcome": "inactive"}
{"compound": "COc1ccc(C(=O)/C(Br)=C\\C(=O)O)cc1", "outcome": "inactive"}
{"compound": "C/C=C/C=C/CCCCCCCO", "outcome": "inactive"}
{"compound": "CCCCCCCCCCCC(C)=O", "outcome": "inactive"}
{"compound": "CC(=O)OCC=C(C)C", "outcome": "inactive"}
{"compound": "CCCC=C(C=O)CC", "outcome": "inactive"}
{"compound": "CCc1cccc(C)c1N", "outcome": "inactive"}
{"compound": "CCCCCCCCCCCCC", "outcome": "inactive"}
{"compound": "COCC(=O)O", "outcome": "inactive"}
{"compound": "CCC1COC(=O)O1", "note": "(stereo not drawn)", "outcome": "inactive"}
{"compound": "CCCC1CCCC(=O)O1", "note": "(stereo not drawn)", "outcome": "inactive"}
{"compound": "CC(=O)OC1CCCCC1", "outcome": "inactive"}
{"compound": "CCCCCC(=O)OCC", "outcome": "inactive"}
{"compound": "CC(C)(C)NC(=O)[C@H]1CC[C@H]2[C@@H]3CC[C@H]4NC(=O)C=C[C@]4(C)[C@H]3CC[C@]12C", "outcome": "inactive"}
{"compound": "CCC1(C)C(=O)N(Cl)C(=O)N1Cl", "note": "(stereo not drawn)", "outcome": "inactive"}
{"compound": "CC/C=C\\CCOC(=O)c1ccccc1O", "outcome": "inactive"}
{"compound": "CN1CCN(C)CC1", "outcome": "inactive"}
{"compound": "CC(C)OC(=O)c1ccccc1", "outcome": "inactive"}
{"compound": "C=CCCCCCCCCC=O", "outcome": "inactive"}
{"compound": "CC(=O)/C=C/C1C(C)=CCCC1(C)C", "note": "(stereo not drawn)", "outcome": "inactive"}
{"compound": "C=C(C)C1CC=C(C)CC1", "note": "(stereo not drawn)", "outcome": "inactive"}
{"compound": "CCCCCCCCC(CO)CCCCCC", "note": "(stereo not drawn)", "AC50": "65.5 µM (active)"}
{"compound": "O=C(O)c1ccc2c(c1)C(=O)OC2=O", "outcome": "inactive"}
{"compound": "CC(C)(c1ccccc1)c1ccc(Nc2ccc(C(C)(C)c3ccccc3)cc2)cc1", "outcome": "inactive"}
{"compound": "NC(=O)Nc1ccccc1", "outcome": "inactive"}
{"compound": "CC1=CCC(C(C)C)C=C1", "note": "(stereo not drawn)", "outcome": "inactive"}
{"compound": "CCN(CC)c1cccc(C)c1", "outcome": "inactive"}
{"compound": "CC(=O)OC/C=C(/C)CCC=C(C)C", "outcome": "inactive"}
{"compound": "O=C(O)c1cc(O)c2ccccc2c1O", "outcome": "inactive"}
